Bioassay records (PubChem)
DAT uptake mod: changed human dopamine transporter uptake under cocaine IC80; LLC-PK1 hDAT cells, [14C]-dopamine uptake with cocaine IC80; actives deviate in either direction; B-score at 10 µM; hit rate 1.3% among 110,000;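 active means Z score or B-score, a plate-position-corrected score, falls beyond the plate's 99.7% confidence bounds, in either direction; inactive means both scores lie inside the 99.7% bounds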;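 further: scored against the spread of the other compound wells on the same plate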
D1 mod: allosteric modulators of human D1 dopamine receptor; P21728; HEK293 D1, CRE-luciferase, dopamine EC30 potentiation; actives deviate in either direction; B-score at 10 µM; hit rate 5.9% among 58,000;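 active means luminescence count or its row- and column-corrected plate score outside the 99.7% band of the plate's sample wells, on either side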
Target sequence (P21728 whole entry, looked up): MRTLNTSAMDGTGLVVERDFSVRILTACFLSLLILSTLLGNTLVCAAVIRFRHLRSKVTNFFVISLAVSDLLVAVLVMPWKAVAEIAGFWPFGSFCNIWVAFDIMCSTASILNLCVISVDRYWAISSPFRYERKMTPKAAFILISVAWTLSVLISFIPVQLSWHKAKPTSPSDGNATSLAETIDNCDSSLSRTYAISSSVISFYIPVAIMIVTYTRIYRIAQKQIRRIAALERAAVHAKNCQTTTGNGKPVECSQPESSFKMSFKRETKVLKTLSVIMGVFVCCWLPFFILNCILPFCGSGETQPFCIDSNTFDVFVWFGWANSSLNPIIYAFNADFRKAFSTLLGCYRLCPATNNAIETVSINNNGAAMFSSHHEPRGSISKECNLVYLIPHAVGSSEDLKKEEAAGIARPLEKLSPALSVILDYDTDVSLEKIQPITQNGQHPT
EphB4 ephrin blk: antagonists of human EphB4-ephrin-B2 interaction; P54760; EphB4 LBD / TNYL-RAW-Alexa532 peptide, fluorescence polarization; inhibition, % at 7 µM; hit rate 0.15% among 97,000; AID 720;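 active means inhibition above the screen-wide mean inhibition plus 3 SD, cut at about 15% in these data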;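 further: 0% = DMSO wells and 100% = excess unlabeled TNYL-RAW peptide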
D1 mod confirm: D1 receptor (human) allosteric modulation, confirmed. HEK293 D1 CRE-luciferase, dopamine EC30 potentiation; active compounds read high. shares compounds with D1 mod. hit rate 88% among 2,200. luminescence at 10 µM;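 active means luminescence in either of two replicates above the same-plate mean plus 3 SD of the low-dose dopamine control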
D1 no dopamine: D1 (human) signaling in absence of dopamine; AID 646; HEK293 D1 CRE-luciferase, luminescence, no dopamine; active compounds read high; shares compounds with D1 mod; luminescence at 10 µM; hit rate 0.8% among 1,900; in the data active means luminescence above about 3900
Isoprot counter: counter-screen for D1 modulators: isoproterenol response in HEK293 cells. hit rate 63% among 2,200. shares compounds with D1 mod. calls only at 10 µM. HEK293 D1 CRE-luciferase, isoproterenol EC30 counter-screen;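 active means luminescence in either replicate above plate mean of wells with a partly effective reference agonist dose plus 3 SD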;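 further: isoproterenol raises cAMP through native beta-adrenoceptor Gs so signal bypasses D1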
Numbers without * were called inactive; i = inactive; nt = not tested or not shown; + = active, no number. Shown is part of a subset that was picked to be rich in hits.

SMILES | DAT uptake mod | D1 mod | EphB4 ephrin blk | D1 mod confirm | D1 no dopamine | Isoprot counter
COc1ccc(C(=O)Nc2sc(C)c(-c3ccccc3)c2C#N)cc1OC | 0.0163 | nt | 8.0 | nt | nt | nt
CCOc1ccc(C2=Nn3c(nnc3-c3cccnc3)SC2)cc1 | -0.0979 | nt | nt | nt | nt | nt
Cc1cccc(C)c1NC(=O)NC1(C(=O)NCCCN2CCOCC2)CCCCC1 | -0.0025 | nt | 2.1 | nt | nt | nt
N#CC1=C(N)N(c2ccccc2)C2=C(C(=O)CCC2)C1c1ccsc1 (stereo unspecified) | -0.0224 | 8.34* | nt | 17976* | 1976 | i
CCNc1nc(C)cc(COC)c1C#N | -0.87 | 4.75* | -7.9 | 10012* | nt | +
CC1(C)Cc2c(cnn2-c2ccccc2)-c2c1c1ccccc1n2CC(O)CBr (stereo unspecified) | -0.0315 | nt | 1.6 | nt | nt | nt
Cn1c(=O)[nH]c(=O)c2c1nc(N1CCCCCC1)n2CCCSc1nc2ccccc2o1 | 1.4 | 7.31* | 2.9 | 7696* | 1592 | +
O=c1c(F)cn(C2CCCO2)c(=O)n1Cc1c(F)cccc1Cl (stereo unspecified) | -0.237 | 6.17* | -0.2 | 8312* | 1800 | +
c1ccc(OCc2nn3c(-c4ccncc4)nnc3s2)cc1 | 0.566 | 0.00501 | nt | nt | nt | nt
COc1ccc(/C=C2\CCOC2=O)cc1 | -0.79 | nt | 6.0 | nt | nt | nt
O=C(NCc1ccco1)c1cccc2ccccc12 | -0.806 | -0.0524 | 6.2 | nt | nt | nt
Cc1ccccc1-c1nnc(NC(=O)c2cc3ccccc3oc2=O)s1 | -0.0979 | nt | nt | nt | nt | nt
C#CC[N+](C)(C)C(C#Cc1ccccc1)CC=C (stereo unspecified) | -0.519 | nt | -3.5 | nt | nt | nt
O=C(O)C[C@H](O)C[C@H](O)/C=C/c1c(C2CC2)nc2ccccc2c1-c1ccc(F)cc1 | 0.827 | nt | nt | nt | nt | nt
Cc1cccc(N(CC(=O)NC2CCCC2)C(=O)CS(=O)CC(=O)Nc2ccc3c(c2)OCO3)c1C (stereo unspecified) | -0.0736 | nt | -2.9 | nt | nt | nt
CCOC(=O)c1ccc(Oc2nc(NC)nc(Nc3ccccc3)n2)cc1 | -1.1 | nt | 1.6 | nt | nt | nt
CNc1nc(Nc2ccc(C(C)=O)cc2)nc(OC(C(F)(F)F)C(F)(F)F)n1 | -5.93* | 20.7* | -2.1 | 17924* | 1544 | +
O=C(OCCNC(=O)c1ccc2ccccc2n1)c1ccc(F)cc1 | -0.0212 | nt | 6.1 | nt | nt | nt
CC(C)(C)c1ccc(OC(=O)Cn2c(C(F)(F)F)nc3ccccc32)cc1 | nt | nt | -10.8 | nt | nt | nt
O=c1[nH]c(C2CCCN(S(=O)(=O)c3ccccc3)C2)nc2c1nnn2Cc1ccccc1F (stereo unspecified) | -1.05 | 6.79* | nt | 12364* | 1664 | +
CC(C)Cn1c(=O)c(C(=O)Nc2cnccn2)c(O)c2ccccc21 | -0.0934 | 3.37* | nt | 9760* | 1672 | i
CC(=O)NC1Sc2ccccc2N=C1c1ccccc1 (stereo unspecified) | 0.473 | 6.13* | -1.4 | 7472* | nt | i
N#Cc1c(Cc2cccc3ccccc23)nn(CCO)c1N | -1.67 | nt | nt | nt | nt | nt
CC(=O)/C=C1/SC(CC(=O)O)C(=O)N1c1ccccc1 (stereo unspecified) | -1.5 | nt | -3.5 | nt | nt | nt
N#CC1=C(N)SC(N)=C(C#N)C1c1cccc(Oc2ccccc2)c1 | -1.6 | -1.39 | 10.6 | nt | nt | nt
SMILES | DAT uptake mod | D1 mod | EphB4 ephrin blk | D1 mod confirm | D1 no dopamine | Isoprot counter
Cc1cc(C)c(S(=O)(=O)NNC(=O)C2CCN(Cc3ccccc3)CC2)c(C)c1 | 0.0752 | nt | 1.2 | nt | nt | nt
Cn1c(=O)n(C)c2cc(S(=O)(=O)NCc3ccco3)ccc21 | 0.469 | 2.38* | nt | 5820 | 1724 | i
C=CCNS(=O)(=O)c1ccc(OCC(=O)OC)cc1 | -0.365 | -0.226 | 4.0 | nt | nt | nt
CCOC(=O)CCc1c(C)c(C#N)c2nc3ccccc3n2c1-n1ccnc1 | 0.513 | 0.192 | 4.9 | nt | nt | nt
O=C(C1CCCN(c2ncccn2)C1)N1CCc2ccccc21 (stereo unspecified) | 0.636 | 1.38 | -4.6 | nt | nt | nt
CCc1nc(C)c(C#N)c2cc(OC)c(OC)cc12 | -0.0396 | 4.44* | -10.2 | 11084* | 1576 | +
COC(=O)Nc1ccc(NC(C)=O)cc1 | 0.13 | -0.5 | 3.6 | nt | nt | nt
CCCCC1=CC2=CC(=O)C(C)(OC(=O)CC)C(=O)C2=CN1CCc1ccc(Br)cc1 (stereo unspecified) | -0.916 | nt | nt | nt | nt | nt
COc1ccc(C2=Nn3c(nnc3-c3cccnc3)SC2)cc1 | -0.425 | 5.55* | -7.6 | 10056* | 1736 | +
COc1ccc(/C=N/NC(=O)C2CCN(c3ncc(C(F)(F)F)cc3Cl)CC2)cc1 | 1.08 | nt | 4.2 | nt | nt | nt
CCOC(=O)c1cnc2c(C)c(-c3ccccc3)[nH]n2c1=O | -0.881 | nt | 0.5 | nt | nt | nt
C/C(Cl)=C/Cn1c(SC(C)C)nc2c1c(=O)[nH]c(=O)n2C | -0.371 | 32* | -5.4 | 17228* | 1588 | +
CSc1nc(SCC(=O)NCc2ccco2)c2c3c(sc2n1)CN(C)CC3 | -0.784 | -0.00247 | -10.9 | nt | nt | nt
O=C(Cn1cc([N+](=O)[O-])cn1)Nc1ccn(Cc2c(F)c(F)c(F)c(F)c2F)n1 | -0.384 | nt | 4.3 | nt | nt | nt
O=C(O)C[C@H]1c2ccccc2S(=O)(=O)N1C1CCCC1 | -0.0575 | nt | nt | nt | nt | nt
Cn1cc([N+](=O)[O-])c(C(=O)Nc2cc(Oc3cccnc3)cc([N+](=O)[O-])c2)n1 | -0.399 | nt | -5.1 | nt | nt | nt
